Inconclusive results are not listed. Calls of active or inactive are those of the source. How the source made its calls: active means hit-call score of the fitted dose curve at least 0.9, where 1 is the maximum; inconclusive means response in the unintended direction; inactive means score below 0.9.
Experiment: ATG_XTT_Cytotoxicity: Cytotoxicity Assessment in the Attagene TRANS-FACTORIAL HepG2 Assay (AID 2283584);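 on AC50: cells exposed to compound for 24 h before reading; active means loss of viability signal versus DMSO baseline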
How it was run: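 Cells: human HepG2, transiently transfected with MRTU reporter constructs. Exposure 24 h. Readout: XTT, cell number. Baseline/neg ctrl DMSO; loss-of-signal scored.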

| SMILES | outcome | AC50 |
| --- | --- | --- |
| Cc1ccccc1OP(=O)(Oc1ccccc1)Oc1ccccc1 | inactive |  |
| CCCSP(=S)(OCC)Oc1ccc(Cl)cc1Cl (stereo unspecified) | inactive |  |
| NC(=O)c1ccc(N)nc1 | inactive |  |
| CN(CCCC(O)c1cccnc1)N=O (stereo unspecified) | inactive |  |
| O=c1[nH]c(=O)n(Cl)c(=O)n1Cl | inactive |  |
| CNC(=O)N(C)c1nc2ccccc2s1 | inactive |  |
| c1ccc2sc(SNC3CCCCC3)nc2c1 | inactive |  |
| O=c1nc(O)n(Cl)c(=O)n1Cl | inactive |  |
| COc1ccc([N+](=O)[O-])cc1O | inactive |  |
| N#Cc1ccccc1N | inactive |  |
| Cc1cc(Cl)ccc1N | inactive |  |
| C[C@@H]1O[C@@H](O[C@H]2C[C@@H](O)[C@]3(CO)[C@H]4[C@H](O)C[C@]5(C)[C@@H](C6=CC(=O)OC6)CC[C@]5(O)[C@@H]4CC[C@]3(O)C2)[C@H](O)[C@H](O)[C@H]1O | inactive |  |
| Brc1c(Br)c(Br)c(Oc2c(Br)c(Br)c(Br)c(Br)c2Br)c(Br)c1Br | inactive |  |
| Cc1ccc2nc3sc(=O)sc3nc2c1 | inactive |  |
| BrCC(Br)c1ccccc1 (stereo unspecified) | inactive |  |
| N#Cc1ccccc1Cl | inactive |  |
| Oc1c(Br)cc(Br)cc1Br | inactive |  |
| C=CCOC(N)=O | inactive |  |

| SMILES | outcome | AC50 |
| --- | --- | --- |
| CN(C1CCCCC1)C1CCCCC1 | inactive |  |
| c1cc[c]([Sb]([c]2ccccc2)[c]2ccccc2)cc1 | inactive |  |
| ClCCN1CCOCC1 | inactive |  |
| C1CCC(C2CCCCC2)CC1 | inactive |  |
| CC1(C)COP(Oc2ccccc2)OC1 | inactive |  |
| CCOC(=O)Cc1ccccc1 | inactive |  |
| CCOP(=S)(OCC)SCS(=O)(=O)C(C)(C)C | inactive |  |
| NNCCO | inactive |  |
| OC(Cc1ccccc1Cl)(Cn1cncn1)C1(Cl)CC1 (stereo unspecified) | inactive |  |
| CC(C)N(C(=O)CCl)c1ccccc1 |  | 31.2 µM (active) |
| CN(N=O)c1ccc([N+](=O)[O-])cc1 | inactive |  |
| O=C1C=CC(=O)c2ccccc21 |  | 49.2 µM (active) |
| CCCCCCCCCCCCOS(=O)(=O)O | inactive |  |
| Oc1cccc(-c2ccccc2)c1 | inactive |  |
| CC(c1ccccc1)(c1ccc(O)cc1)c1ccc(O)cc1 |  | 40.4 µM (active) |
| CCOP(=O)(OCC)SCCSCC | inactive |  |
| Cc1cccc(OP(=O)(Oc2cccc(C)c2)Oc2cccc(C)c2)c1 | inactive |  |
| Cc1ccc(CCl)cc1 | inactive |  |

— PubChem BioAssay (EPA / NIEHS)
